Assay results published in PubChem BioAssay (NCI).
The panel holds about 83,000 compounds, 20% with a hit somewhere; the sample as a whole holds those more often.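 Testing used 96-well plates and a 48-hour single-concentration exposure. Example: -40 means 40% of the starting cells died.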 Values without a mark were called inactive. The source made the active and inactive calls. Rule for the calls: active = growth percent below 10; inactive = the rest.

Columns and labels:
Experiment in all cases: NCI-60 one-dose screen, 48 h (100 = growth as untreated, 0 = no growth, -100 = all killed)
Conditions in all cases: 10 µM unless noted
[1] = tested on: DU-145 prostate
[2] = tested on: K-562 leukemia
[3] = tested on: MALME-3M melanoma
[4] = tested on: MDA-MB-231 breast
[5] = tested on: SF-268 CNS
[6] = tested on: SF-295 CNS
[7] = tested on: SF-539 CNS
[8] = tested on: UACC-257 melanoma
[9] = tested on: HCT-15 colon
[10] = tested on: HT29 colon
[11] = tested on: SNB-75 CNS
[12] = tested on: SNB-19 CNS
[13] = tested on: U251 CNS
[14] = tested on: PC-3 prostate
[15] = tested on: SK-MEL-5 melanoma
[16] = tested on: UACC-62 melanoma
[17] = tested on: LOX IMVI melanoma
[18] = tested on: SK-MEL-28 melanoma

O[C@H]1CO[C@H]2[C@@H]1OC[C@@H]2Oc1ccc(Nc2nc(Nc3ccc(F)c(Cl)c3)ncc2F)cc1Cl
growth [1]: 117% | growth [2]: 115% | growth [3]: 100% | growth [4]: 95.4% | growth [5]: 103% | growth [6]: 92.1% | growth [7]: 95% | growth [8]: 106% | growth [9]: 90.8% | growth [10]: 111% | growth [11]: 74.7% | growth [12]: 103% | growth [13]: 108% | growth [14]: 102% | growth [15]: -90.5% (active) | growth [16]: 89.4% | growth [17]: 103% | growth [18]: 99.7%

CN(C)CCN1C(=O)c2cccc3c(-c4ccc(-c5nc6c7ccccc7c7ccccc7c6[nH]5)cc4)ccc(c23)C1=O
growth [1]: 102% | growth [2]: 28.5% | growth [3]: 110% | growth [4]: 89.1% | growth [5]: 105% | growth [6]: 105% | growth [7]: 92.7% | growth [8]: 110% | growth [9]: 102% | growth [10]: 81.1% | growth [11]: 117% | growth [12]: 110% | growth [13]: 95.5% | growth [14]: 87.9% | growth [15]: 101% | growth [16]: 112% | growth [17]: 58% | growth [18]: 114%

COc1ccc(OC)c(/C=C2\COc3ccc(O)cc3C2=O)c1
growth [1]: 107% | growth [2]: 9.33% (active) | growth [3]: 81.9% | growth [4]: 98.3% | growth [5]: 99.2% | growth [6]: 102% | growth [7]: 90.5% | growth [8]: 99.4% | growth [9]: 78.5% | growth [10]: 45.9% | growth [11]: 116% | growth [12]: 84.5% | growth [13]: 84.6% | growth [14]: 95.2% | growth [16]: 84.3% | growth [17]: 51.3% | growth [18]: 94.9%

COc1ccc(/C(C)=C(\c2ccc(Cl)cc2)c2ccc(OCCN3CCCCC3)cc2)cc1F
growth [1]: 63.3% | growth [2]: 1.56% (active) | growth [3]: -27.2% (active) | growth [4]: 49.5% | growth [5]: 63.5% | growth [6]: -19.7% (active) | growth [7]: 4.69% (active) | growth [8]: 24.6% | growth [9]: 0.563% (active) | growth [10]: 4.57% (active) | growth [11]: 65% | growth [12]: 58.3% | growth [13]: 34.1% | growth [14]: 28% | growth [15]: 57.1% | growth [16]: -33% (active) | growth [17]: -73.1% (active) | growth [18]: -21.3% (active)

O=C1c2cccc3c(-c4ccc(-c5nc6c7ccccc7c7ccccc7c6[nH]5)cc4)ccc(c23)C(=O)N1CCN1CCNCC1
growth [1]: 42.5% | growth [2]: -10.2% (active) | growth [3]: 85.4% | growth [4]: 63.3% | growth [5]: 104% | growth [6]: 101% | growth [7]: 73.8% | growth [8]: 108% | growth [9]: 40.9% | growth [10]: 5.47% (active) | growth [11]: 103% | growth [12]: 103% | growth [13]: 62.1% | growth [14]: 66.6% | growth [16]: 106% | growth [17]: -55.8% (active) | growth [18]: 119%
